Laboratory results published in PubChem BioAssay AID1159580 (chemical genetic matrix, 2015).
Hit rate of the full screen: of about 5,500 compounds, about 2,000 (36%) were called active. Roughly 18% stayed inconclusive and do not appear here. Rule as the data show it: active = normalized growth mostly below about 0.91 (no sharp cut-off); inconclusive = no clear call, values can overlap the other calls; inactive = mostly above about 0.92. Some of the results follow.

Assay: chemical genetic growth profiling, strain panel (AID 1159580);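 also: tested at 20 µM; growth read once vehicle control cultures reached saturation at 30 °C; 1 = growth at the plate median or of vehicle wells; lower values mean less growth of the strain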
Settings: growth OD

Measured: normalized growth

O=c1c(-c2ccccc2)coc2cc(O)cc(O)c12
inactive: S. cerevisiae deletion strains, locus YAL021C, strain ccr4, stronger effect = lower value 0.977 | S. cerevisiae deletion strains, locus YAL026C, strain drs2, stronger effect = lower value 0.927 | S. cerevisiae deletion strains, locus YAL030W, strain snc1, stronger effect = lower value 0.99 | S. cerevisiae deletion strains, locus YBL061C, strain skt5, stronger effect = lower value 0.978 | S. cerevisiae deletion strains, locus YBR009C, strain hhf1, stronger effect = lower value 0.946 | S. cerevisiae deletion strains, locus YBR021W, strain FUR4, stronger effect = lower value 0.859 | S. cerevisiae deletion strains, locus YBR023C, strain chs3, stronger effect = lower value 0.967 | S. cerevisiae deletion strains, locus YBR171W, strain sec66, stronger effect = lower value 1.01 | S. cerevisiae deletion strains, locus YBR231C, strain swc5, stronger effect = lower value 0.965 | S. cerevisiae deletion strains, locus YBR279W, strain paf1, stronger effect = lower value 1 | S. cerevisiae deletion strains, locus YCL011C, strain gbp2, stronger effect = lower value 0.969 | S. cerevisiae deletion strains, locus YCL016C, strain dcc1, stronger effect = lower value 0.983 | S. cerevisiae deletion strains, locus YCL061C, strain MRC1, stronger effect = lower value 0.961 | S. cerevisiae deletion strains, locus YCL069W, strain vba3, stronger effect = lower value 1 | S. cerevisiae deletion strains, locus YCR088W, strain abp1, stronger effect = lower value 1.01 | S. cerevisiae deletion strains, locus YDL005C, strain med2, stronger effect = lower value 1.04 | S. cerevisiae deletion strains, locus YDL040C, strain nat1, stronger effect = lower value 1.01 | S. cerevisiae deletion strains, locus YDR001C, strain nth1, stronger effect = lower value 1.01 | S. cerevisiae deletion strains, locus YDR069C, strain doa4, stronger effect = lower value 0.903 | S. cerevisiae deletion strains, locus YDR159W, strain sac3, stronger effect = lower value 1.08 | S. cerevisiae deletion strains, locus YDR195W, strain ref2 1.03 | S. cerevisiae deletion strains, locus YDR297W, strain sur2, stronger effect = lower value 0.977 | S. cerevisiae deletion strains, locus YDR334W, strain swr1, stronger effect = lower value 0.995 | S. cerevisiae deletion strains, locus YDR335W, strain msn5, stronger effect = lower value 0.993 | S. cerevisiae deletion strains, locus YDR392W, strain spt3, stronger effect = lower value 0.913 | S. cerevisiae deletion strains, locus YEL003W, strain gim4, stronger effect = lower value 0.971 | S. cerevisiae deletion strains, locus YEL037C, strain rad23, stronger effect = lower value 0.981 | S. cerevisiae deletion strains, locus YEL061C, strain CIN8 (second series), stronger effect = lower value 1.02 | S. cerevisiae deletion strains, locus YER015W, strain faa2, stronger effect = lower value 0.979 | S. cerevisiae deletion strains, locus YER016W, strain bim1, stronger effect = lower value 1.01 | S. cerevisiae deletion strains, locus YER111C, strain swi4, stronger effect = lower value 0.963 | S. cerevisiae deletion strains, locus YER155C, strain BEM2 (second series), stronger effect = lower value 0.982 | S. cerevisiae deletion strains, locus YER167W, strain BCK2, stronger effect = lower value 0.911 | S. cerevisiae deletion strains, locus YFR010W, strain ubp6, stronger effect = lower value 0.937 | S. cerevisiae deletion strains, locus YGL167C, strain pmr1, stronger effect = lower value 1.01 | S. cerevisiae deletion strains, locus YGL173C, strain kem1, stronger effect = lower value 0.991 | S. cerevisiae deletion strains, locus YGL227W, strain vid30, stronger effect = lower value 1.02 | S. cerevisiae deletion strains, locus YGL240W, strain doc1, stronger effect = lower value 0.935 | S. cerevisiae deletion strains, locus YGL253W, strain hxk2, stronger effect = lower value 0.972 | S. cerevisiae deletion strains, locus YHR013C, strain ard1, stronger effect = lower value 0.992 | S. cerevisiae deletion strains, locus YHR027C, strain rpn1, stronger effect = lower value 0.998 | S. cerevisiae deletion strains, locus YHR094C, strain hxt1, stronger effect = lower value 0.936 | S. cerevisiae deletion strains, locus YHR142W, strain chs7, stronger effect = lower value 0.946 | S. cerevisiae deletion strains, locus YIL073C, strain SPO22, stronger effect = lower value 0.76 | S. cerevisiae deletion strains, locus YJL092W, strain hpr5, stronger effect = lower value 0.993 | S. cerevisiae deletion strains, locus YJL095W, strain BCK1 (second series), stronger effect = lower value 0.996 | S. cerevisiae deletion strains, locus YJL115W, strain asf1, stronger effect = lower value 1.02 | S. cerevisiae deletion strains, locus YJL129C, strain trk1, stronger effect = lower value 1 | S. cerevisiae deletion strains, locus YJL154C, strain vps35, stronger effect = lower value 1.02 | S. cerevisiae deletion strains, locus YJL164C, strain tpk1, stronger effect = lower value 0.934 | S. cerevisiae deletion strains, locus YJL166W, strain qcr8, stronger effect = lower value 0.966 | S. cerevisiae deletion strains, locus YJL168C, strain set2, stronger effect = lower value 0.973 | S. cerevisiae deletion strains, locus YJL187C, strain SWE1, stronger effect = lower value 0.992 | S. cerevisiae deletion strains, locus YJR075W, strain HOC1, stronger effect = lower value 0.884 | S. cerevisiae deletion strains, locus YKL068W, stronger effect = lower value 0.951 | S. cerevisiae deletion strains, locus YKL160W, strain elf1, stronger effect = lower value 0.974 | S. cerevisiae deletion strains, locus YKL190W, strain CNB1, stronger effect = lower value 0.929 | S. cerevisiae deletion strains, locus YKR026C, strain gcn3, stronger effect = lower value 1 | S. cerevisiae deletion strains, locus YKR091W, strain srl3, stronger effect = lower value 1.01 | S. cerevisiae deletion strains, locus YLL001W, strain dnm1, stronger effect = lower value 0.965 | S. cerevisiae deletion strains, locus YLL026W, stronger effect = lower value 1 | S. cerevisiae deletion strains, locus YLL041C, strain sdh2, stronger effect = lower value 1.01 | S. cerevisiae deletion strains, locus YLR027C, strain aat2, stronger effect = lower value 1 | S. cerevisiae deletion strains, locus YLR102C, strain apc9, stronger effect = lower value 0.953 | S. cerevisiae deletion strains, locus YLR221C, strain rsa3, stronger effect = lower value 0.923 | S. cerevisiae deletion strains, locus YLR258W, strain gsy2, stronger effect = lower value 0.982 | S. cerevisiae deletion strains, locus YLR262C, strain YPT6 (second series), stronger effect = lower value 0.915 | S. cerevisiae deletion strains, locus YLR262C, strain YPT6, stronger effect = lower value 0.606 | S. cerevisiae deletion strains, locus YLR320W, strain mms22, stronger effect = lower value 0.98 | S. cerevisiae deletion strains, locus YLR342W, strain FKS1, stronger effect = lower value 0.976 | S. cerevisiae deletion strains, locus YLR357W, strain rsc2, stronger effect = lower value 0.881 | S. cerevisiae deletion strains, locus YLR370C, strain arc18, stronger effect = lower value 1.01 | S. cerevisiae deletion strains, locus YLR384C, strain iki3, stronger effect = lower value 1.02 | S. cerevisiae deletion strains, locus YML120C, strain ndi1, stronger effect = lower value 0.963 | S. cerevisiae deletion strains, locus YMR078C, strain ctf18, stronger effect = lower value 0.964 | S. cerevisiae deletion strains, locus YMR125W, strain sto1, stronger effect = lower value 0.997 | S. cerevisiae deletion strains, locus YMR129W, stronger effect = lower value 1.02 | S. cerevisiae deletion strains, locus YMR205C, strain PFK2, stronger effect = lower value 1.02 | S. cerevisiae deletion strains, locus YMR231W, strain pep5, stronger effect = lower value 1 | S. cerevisiae deletion strains, locus YNL071W, strain lat1, stronger effect = lower value 1.01 | S. cerevisiae deletion strains, locus YNL209W, strain ssb2, stronger effect = lower value 0.936 | S. cerevisiae deletion strains, locus YNL248C, strain rpa49, stronger effect = lower value 0.989 | S. cerevisiae deletion strains, locus YNL322C, strain KRE1 (second series), stronger effect = lower value 1.01 | S. cerevisiae deletion strains, locus YNR049C, strain mso1, stronger effect = lower value 1.01 | S. cerevisiae deletion strains, locus YOL012C, strain htz1 0.305 | S. cerevisiae deletion strains, locus YOR001W, strain rrp6, stronger effect = lower value 0.964 | S. cerevisiae deletion strains, locus YOR070C, strain gyp1, stronger effect = lower value 1.01 | S. cerevisiae deletion strains, locus YOR080W, strain dia2, stronger effect = lower value 1 | S. cerevisiae deletion strains, locus YOR083W, strain WHI5, stronger effect = lower value 0.938 | S. cerevisiae deletion strains, locus YOR106W, strain vam3, stronger effect = lower value 0.924 | S. cerevisiae deletion strains, locus YOR265W, strain rbl2, stronger effect = lower value 1.01 | S. cerevisiae deletion strains, locus YOR270C, strain vph1, stronger effect = lower value 0.912 | S. cerevisiae deletion strains, locus YOR290C, strain snf2, stronger effect = lower value 0.886 | S. cerevisiae deletion strains, locus YOR316C, strain cot1, stronger effect = lower value 0.979 | S. cerevisiae deletion strains, locus YPL051W, strain arl3, stronger effect = lower value 0.947 | S. cerevisiae deletion strains, locus YPL078C, strain atp4, stronger effect = lower value 0.967 | S. cerevisiae deletion strains, locus YPL106C, strain sse1, stronger effect = lower value 1.03 | S. cerevisiae deletion strains, locus YPL240C, strain hsp82, stronger effect = lower value 0.996 | S. cerevisiae deletion strains, locus YPR119W, strain clb2, stronger effect = lower value 0.992 | S. cerevisiae deletion strains, locus YPR141C, strain kar3, stronger effect = lower value 0.99
active: S. cerevisiae deletion strains, locus YAL013W, strain DEP1, stronger effect = lower value 0.837 | S. cerevisiae deletion strains, locus YBR229C, strain ROT2, stronger effect = lower value 0.853 | S. cerevisiae deletion strains, locus YCL029C, strain bik1, stronger effect = lower value 0.636 | S. cerevisiae deletion strains, locus YDL035C, strain GPR1, stronger effect = lower value 0.825 | S. cerevisiae deletion strains, locus YDL074C, strain BRE1, stronger effect = lower value 0.564 | S. cerevisiae deletion strains, locus YDL101C, strain DUN1, stronger effect = lower value 0.494 | S. cerevisiae deletion strains, locus YDL185W, strain tfp1, stronger effect = lower value 0.332 | S. cerevisiae deletion strains, locus YDL192W, strain arf1, stronger effect = lower value 0.781 | S. cerevisiae deletion strains, locus YDR101C, strain arx1, stronger effect = lower value 0.758 | S. cerevisiae deletion strains, locus YDR137W, strain rgp1, stronger effect = lower value 0.821 | S. cerevisiae deletion strains, locus YDR162C, strain NBP2, stronger effect = lower value 0.826 | S. cerevisiae deletion strains, locus YDR318W, strain mcm21, stronger effect = lower value 0.819 | S. cerevisiae deletion strains, locus YDR388W, stronger effect = lower value 0.879 | S. cerevisiae deletion strains, locus YDR502C, strain sam2, stronger effect = lower value 0.793 | S. cerevisiae deletion strains, locus YER110C, stronger effect = lower value 0.84 | S. cerevisiae deletion strains, locus YER155C, strain BEM2, stronger effect = lower value 0.769 | S. cerevisiae deletion strains, locus YGL078C, strain dbp3, stronger effect = lower value 0.822 | S. cerevisiae deletion strains, locus YGL086W, strain mad1, stronger effect = lower value 0.786 | S. cerevisiae deletion strains, locus YGL248W, strain PDE1, stronger effect = lower value 0.744 | S. cerevisiae deletion strains, locus YGR135W, strain pre9, stronger effect = lower value 0.727 | S. cerevisiae deletion strains, locus YGR229C, strain SMI1, stronger effect = lower value 0.613 | S. cerevisiae deletion strains, locus YGR252W, strain gcn5, stronger effect = lower value 0.648 | S. cerevisiae deletion strains, locus YHR030C, strain SLT2, stronger effect = lower value 0.879 | S. cerevisiae deletion strains, locus YHR079C, strain IRE1 (second series), stronger effect = lower value 0.739 | S. cerevisiae deletion strains, locus YHR129C, strain ARP1, stronger effect = lower value 0.795 | S. cerevisiae deletion strains, locus YHR200W, strain rpn10, stronger effect = lower value 0.84 | S. cerevisiae deletion strains, locus YIL066C, strain RNR3, stronger effect = lower value 0.817 | S. cerevisiae deletion strains, locus YIL125W, strain kgd1, stronger effect = lower value 0.755 | S. cerevisiae deletion strains, locus YIR030C, strain dcg1, stronger effect = lower value 0.884 | S. cerevisiae deletion strains, locus YJL095W, strain BCK1, stronger effect = lower value 0.447 | S. cerevisiae deletion strains, locus YJL134W, strain LCB3, stronger effect = lower value 0.924 | S. cerevisiae deletion strains, locus YJL187C, strain SWE1 (second series), stronger effect = lower value 0.394 | S. cerevisiae deletion strains, locus YJR043C, strain POL32, stronger effect = lower value 0.709 | S. cerevisiae deletion strains, locus YKL009W, strain mrt4, stronger effect = lower value 0.859 | S. cerevisiae deletion strains, locus YKL085W, strain MDH1 (second series), stronger effect = lower value 0.799 | S. cerevisiae deletion strains, locus YKL085W, strain MDH1, stronger effect = lower value 0.799 | S. cerevisiae deletion strains, locus YKR001C, strain vps1, stronger effect = lower value 0.567 | S. cerevisiae deletion strains, locus YLR039C, strain RIC1, stronger effect = lower value 0.506 | S. cerevisiae deletion strains, locus YLR058C, strain SHM2, stronger effect = lower value 0.311 | S. cerevisiae deletion strains, locus YLR268W, strain sec22, stronger effect = lower value 0.789 | S. cerevisiae deletion strains, locus YLR371W, strain rom2, stronger effect = lower value 0.715 | S. cerevisiae deletion strains, locus YLR418C, strain cdc73, stronger effect = lower value 0.534 | S. cerevisiae deletion strains, locus YML016C, strain PPZ1, stronger effect = lower value 0.829 | S. cerevisiae deletion strains, locus YML032C, strain rad52, stronger effect = lower value 0.746 | S. cerevisiae deletion strains, locus YML124C, strain tub3, stronger effect = lower value 0.885 | S. cerevisiae deletion strains, locus YMR058W, strain fet3, stronger effect = lower value 0.682 | S. cerevisiae deletion strains, locus YMR223W, strain ubp8, stronger effect = lower value 0.783 | S. cerevisiae deletion strains, locus YMR263W, strain SAP30, stronger effect = lower value 0.774 | S. cerevisiae deletion strains, locus YMR307W, strain GAS1, stronger effect = lower value 0.57 | S. cerevisiae deletion strains, locus YNL067W, strain RPL9B, stronger effect = lower value 0.842 | S. cerevisiae deletion strains, locus YNL233W, strain BNI4, stronger effect = lower value 0.792 | S. cerevisiae deletion strains, locus YNL250W, strain rad50, stronger effect = lower value 0.824 | S. cerevisiae deletion strains, locus YNL271C, strain bni1, stronger effect = lower value 0.646 | S. cerevisiae deletion strains, locus YNL298W, strain CLA4, stronger effect = lower value 0.766 | S. cerevisiae deletion strains, locus YNL307C, strain MCK1, stronger effect = lower value 0.714 | S. cerevisiae deletion strains, locus YNR052C, strain pop2, stronger effect = lower value 0.65 | S. cerevisiae deletion strains, locus YOL147C, strain pex11, stronger effect = lower value 0.588 | S. cerevisiae deletion strains, locus YOR061W, strain CKA2, stronger effect = lower value 0.869 | S. cerevisiae deletion strains, locus YOR069W, strain VPS5, stronger effect = lower value 0.848 | S. cerevisiae deletion strains, locus YOR136W, strain idh2, stronger effect = lower value 0.905 | S. cerevisiae deletion strains, locus YOR144C, strain elg1, stronger effect = lower value 0.686 | S. cerevisiae deletion strains, locus YOR184W, strain ser1, stronger effect = lower value 0.669 | S. cerevisiae deletion strains, locus YPL055C, strain LGE1, stronger effect = lower value 0.744 | S. cerevisiae deletion strains, locus YPL241C, strain CIN2, stronger effect = lower value 0.911 | S. cerevisiae deletion strains, locus YPR163C, strain tif3, stronger effect = lower value 0.643 | S. cerevisiae deletion strains, locus YPR167C, strain met16, stronger effect = lower value 0.815 | S. cerevisiae deletion strains, strain wtn01, stronger effect = lower value 0.767 | S. cerevisiae strains, strain wild type, stronger effect = lower value 0.772
